Lassa entry inh: inhibitors of Lassa virus binding or cell entry; Lassa virus pseudotype entry inhibition, cell reporter; AID 540256; Potency, µM (series often up to 37.9 µM), without a hit: at the top dose activity change, negative = inhibition, hits mostly inhibitors; 300,000 tested, 1.2% active; calls by dose curve; tested in HEK293 cells; also: potency is read from the fitted curve at half-maximal effect; % is scaled to controls: 0 for no effect and ±100 for the full control effect; nearly all actives have a fitted effect of over 50% in size
Shiga toxin inh: Shiga toxin inhibition | 290,000 tested, 9.2% active | AID 2315 | inhibition, % at 38.7 µM | Vero cells, Shiga toxin protein synthesis inhibition reporter; in the data active = inhibition mostly above about 28%, no sharp cut-off; inactive = mostly below about 43%; also: 0% is about no effect
Marburg entry inh: blocks Marburg virus binding to or entry into cells | 300,000 tested, 1.8% active | AID 540276 | Potency, µM (titrated, usually from 37.8 µM), for inactives: top-dose activity change, negative = inhibition, actives largely listed as inhibitors | Marburg virus pseudotyped entry inhibition, cell reporter; calls by dose curve; tested in HEK293 cells; also: potency is read from the fitted curve at half-maximal effect; % is scaled to controls: 0 for no effect and ±100 for the full control effect
CHX counter: affects cycloheximide protein synthesis inhibition readout, counter-screen; cell reporter, cycloheximide protein synthesis inhibition counterscreen; max response, %; 300,000 tested, 12% active; in the data active = max response mostly above about 13%, no sharp cut-off; inactive = mostly below about 14%; also: read at 38.3 µM for the half of the compounds with a filed dose; 0% is about no effect
VACV mCherry inh: inhibitors of vaccinia virus infection (mCherry reporter signal); 310,000 tested, 0.63% active; Vaccinia virus mCherry reporter infection, fluorescence; Potency, µM (highest dose often 36.5 µM), for inactives: at the top dose activity change, negative = inhibition, usual class: inhibitors; calls by dose curve; tested in A549 cells; also: potency is read from the fitted curve at half-maximal effect; % is scaled to controls: 0 for no effect and ±100 for the full control effect; nearly all actives have a fitted effect of over 35% in size
Vaccinia Venus: inhibitors of vaccinia virus (Venus reporter) | Potency, µM (titrated, usually from 36.5 µM), for the others: at the top dose activity change, negative = inhibition, most hits filed as inhibitors | 330,000 tested, 0.46% active | AID 720580 | Vaccinia virus Venus reporter expression, fluorescence; calls by dose curve; tested in A549 cells; also: potency is read from the fitted curve at half-maximal effect; % is scaled to controls: 0 for no effect and ±100 for the full control effect; nearly all actives have a fitted effect of over 30% in size
* = called active by the depositor; i = inactive; u = inconclusive; x = no result shown; [ ] = another dose, or the depositor's remark. The entries come from a sample that favours hits as a whole.

SMILES	Lassa entry inh	Shiga toxin inh	Marburg entry inh	CHX counter	VACV mCherry inh	Vaccinia Venus
CCOc1ccc(CC(=O)NCc2ccc3c(c2)CCN3C(=O)c2ccc(F)cc2)cc1OCC	u	x	x	x	-12%	-12%
COc1ccc(-c2cc3ccc(OCC(C)=O)cc3oc2=O)cc1	x	127*	x	57*	x	x
Clc1ccccc1CSc1ncn(-c2ccccc2)n1	u	70*	u	42*	x	x
CC(C)CCOCC(O)CCC(=O)NNC(=S)Nc1ccccc1 (configuration not stated)	x	-3	x	6	x	x
O=S(=O)(Nc1cccnc1)c1ccc(Br)c2ccccc12	x	-17	x	-3	x	x
CCOC(=O)c1ccccc1NC(=O)N(Cc1ccc(C)cc1)Cc1cccn1-c1nnc(N2CCCC2=O)s1	x	x	-8%[46.1 µM]	x	-16%[7.34 µM]	-17%[7.34 µM]
N#Cc1ccc(S(=O)(=O)N2CCC(Oc3cccc(C(F)(F)F)c3)CC2)cc1	0%[46.1 µM]	x	-1%[46.1 µM]	x	-9%	-16%
CS(=O)(=O)N(CC(=O)NCC1CCCO1)c1cc(Cl)cc(Cl)c1 (configuration not stated)	15%	-15	-4%	-1	i	-4%
COc1ccc2nc(NC(=O)c3ccccc3[N+](=O)[O-])sc2c1	x	71*	x	40*	x	x
O=C(NNC(=O)C1C2C=CC(C2)C1C(=O)O)c1cc(Cl)ccc1O (configuration not stated)	18%[46.1 µM]	21	12%[46.1 µM]	19*	-1%	-11%
COc1ccc(CNC(=O)CSc2ncc3c(n2)-c2cc(Cl)ccc2N(C)S3(=O)=O)cc1	-3%[46.1 µM]	x	x	x	-14%	-5%
COc1ccc(Cl)cc1N(CC(=O)Nc1ccc2c(c1)OCCO2)S(C)(=O)=O	3%	57	-7%	15*	x	x
O=C1[C@@H]2CSC(c3ccc(F)cc3)N2C(=O)N1c1ccc(Cl)cc1 (some centres not stated)	-5%[46.1 µM]	x	-23%[46.1 µM]	x	-5%	-6%
O=C(Nc1ccc2ncccc2c1)c1ccccc1	26%[46.1 µM]	-3	6%[46.1 µM]	-1	-23%	-4%
CC(=O)N(\C=C/C=C/C=C1\Sc2ccccc2C1=O)c1ccccc1	-14%	115*	u	59*	-23%	25%
Cc1ccc(NC(=O)CSc2nn(-c3ccccc3)c(=S)s2)cc1S(=O)(=O)N(C)C	u	15	7.3µM*	10	u	u
COc1cc(OC)c2c(-c3cccc(-c4cccc(C)c4)c3)cc(=O)oc2c1	x	i	x	5	i	u
O=C(Nc1nccs1)c1ccc(Br)o1	11%	69*	22%	33*	-13%	-4%
O=C(NCCc1cn2ccccc2n1)c1ccccc1F	16%	14	12%	-2	-11%[1.46 µM]	-11%
O=C(Nc1ccc2nn(-c3ccccc3)nc2c1)c1ccc(-c2cccc(Cl)c2)o1	-2%[46.1 µM]	x	x	x	-27%	u
CSc1n[nH]c(-c2ccc(C(F)(F)F)cc2)n1	15%[46.1 µM]	107*	u	41*	-8%	2%
CCOC(=O)c1cc(NC(=O)c2ccc(C)cc2)c(=O)oc1C(F)(F)F	3%	26	30%	18	x	x
COc1ccc(C2CC(c3ccc(Cl)cc3)=NN2C(=O)c2cccc([N+](=O)[O-])c2)cc1 (configuration not stated)	u	14	-12%	19*	u	-20%
CCCc1cc(C(=O)NNC(=S)NC2CCCCC2)cs1	25%[46.1 µM]	34	13%[46.1 µM]	22*	-12%	-15%
CCC(=O)Oc1ccc2c(c1)CCC1C2CC[C@]2(C)C(OC(=O)CC)CCC12 (some centres not stated)	x	4	x	9	x	x
SMILES	Lassa entry inh	Shiga toxin inh	Marburg entry inh	CHX counter	VACV mCherry inh	Vaccinia Venus
CCc1cccc(C)c1NC(=O)Cn1c(=O)n(-c2cccc(C)c2)c(=O)c2c1c1cc(C)ccc1n2C	0%[46.1 µM]	x	x	x	-17%	-28%
COc1ccc(/C=C(/NC(=O)c2ccccc2)C(=O)NCc2ccco2)cc1	-20%[46.1 µM]	13	2%[46.1 µM]	-5	i	0%
COc1ccc(/C=C2\C(=N)N3N=C(CC(=O)N4CCCCC4)SC3=NC2=O)cc1	0%[46.1 µM]	5	6%[46.1 µM]	-4	-18%	3%
COc1ccc2[nH]c(=O)c(CN(Cc3ccco3)C(c3nnnn3Cc3ccccc3)C(C)C)cc2c1 (configuration not stated)	u	-34	13µM*	1	x	x
Clc1cccc(-c2ccc(CNCc3ccccn3)o2)c1	x	81*	x	32*	x	x
[O-]/[N+](=C\c1ccccc1)c1ccccc1	x	x	x	x	u	-4%
COc1ccc(NC(=O)COc2ccc(-c3nn(C)c(=O)c4ccccc34)cc2)cc1	-6%[46.1 µM]	-10	u	-2	1%	-19%
Cc1ccc(-c2cn3c(n2)sc2cc(C(=O)NCc4cccs4)ccc23)cc1	-11%[46.1 µM]	x	x	x	-17%	-8%
CN(CC(O)COc1ccc(OCC(O)CN(C)C2CCCCC2)cc1)C1CCCCC1 (configuration not stated)	u	23	10µM*	-4	i	-23%
Cn1c(/C=C(\C#N)C(N)=S)ccc1-c1ccc(Br)cc1	x	27	x	15*	x	x
O=C(NCc1cccnc1)c1ccc(S(=O)(=O)N2CCCCCC2)cc1	2%	7	-18%[46.1 µM]	5	-2%	-14%
COc1cccc(CNC(=O)COCc2cc(-c3ccc4c(c3)OCO4)on2)c1	-28%[46.1 µM]	x	x	x	-6%	-19%
COc1cc(C(=O)N/N=C/C23CC[C@@H](O)CC2(O)CC[C@@H]2[C@@H]3CCC3(C)C(C4=CC(=O)OC4)CCC23O)ccc1O (some centres not stated)	u	2	u	3	10µM*	u
COc1ccc(/C=C(/C#N)S(=O)(=O)c2ccc(C)cc2)cc1	u	1	21%	-4	x	x
COc1ccc(S(=O)(=O)N2CCOCC2)cc1NC(=O)CN1CCCc2ccccc21	u	x	-18%[46.1 µM]	x	i	3%
O/N=C/c1ccccc1OCc1ccccc1Cl	-12%	-9	22%	-3	-29%	-28%
COC(=O)c1ccc(NC(C)=O)o1	-3%	-20	0%	-3	x	-8%
Cc1ccc(/C=C/C(=O)Nc2ccc([N+](=O)[O-])cc2)o1	-8%	75*	18%	36*	u	-25%
Cc1ccc(C(=O)Oc2ccc(C(=O)COC(=O)C3CC(=O)N(Cc4ccco4)C3)cc2)cc1 (configuration not stated)	9%	68*	u	29*	-9%	-13%
Cc1ccc(-n2ncc3c(NCc4ccco4)ncnc32)c(C)c1	x	15	x	16*	-27%	-19%

Screening results (PubChem BioAssay)
